Measurements reported in PubChem BioAssay AID504710 (Sanford-Burnham Center for Chemical Genomics, 2011).
Values joined by “and” are separate entries in the source; they are usually repeats but may differ in a detail not shown here. Equal entries are not always repeated. Active and inactive are the calls of the source.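 Rule for the calls: active = inhibition reaching about 16% in any single replicate (limit read from the data); inactive = the rest.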

What follows are compounds tested against Hexokinase HKDC1 (Homo sapiens) (UniProt Q2TB90) (assay: compounds lowering human HKDC1 activity – biochemical, single concentration, confirmation (AID 504710)). Conditions: recombinant HKDC1, G6PDH/diaphorase/resazurin fluorescence; at 20 µM; hits give high values.
Hexokinase HKDC1 (Homo sapiens), sequence (Q2TB90 whole entry, looked up): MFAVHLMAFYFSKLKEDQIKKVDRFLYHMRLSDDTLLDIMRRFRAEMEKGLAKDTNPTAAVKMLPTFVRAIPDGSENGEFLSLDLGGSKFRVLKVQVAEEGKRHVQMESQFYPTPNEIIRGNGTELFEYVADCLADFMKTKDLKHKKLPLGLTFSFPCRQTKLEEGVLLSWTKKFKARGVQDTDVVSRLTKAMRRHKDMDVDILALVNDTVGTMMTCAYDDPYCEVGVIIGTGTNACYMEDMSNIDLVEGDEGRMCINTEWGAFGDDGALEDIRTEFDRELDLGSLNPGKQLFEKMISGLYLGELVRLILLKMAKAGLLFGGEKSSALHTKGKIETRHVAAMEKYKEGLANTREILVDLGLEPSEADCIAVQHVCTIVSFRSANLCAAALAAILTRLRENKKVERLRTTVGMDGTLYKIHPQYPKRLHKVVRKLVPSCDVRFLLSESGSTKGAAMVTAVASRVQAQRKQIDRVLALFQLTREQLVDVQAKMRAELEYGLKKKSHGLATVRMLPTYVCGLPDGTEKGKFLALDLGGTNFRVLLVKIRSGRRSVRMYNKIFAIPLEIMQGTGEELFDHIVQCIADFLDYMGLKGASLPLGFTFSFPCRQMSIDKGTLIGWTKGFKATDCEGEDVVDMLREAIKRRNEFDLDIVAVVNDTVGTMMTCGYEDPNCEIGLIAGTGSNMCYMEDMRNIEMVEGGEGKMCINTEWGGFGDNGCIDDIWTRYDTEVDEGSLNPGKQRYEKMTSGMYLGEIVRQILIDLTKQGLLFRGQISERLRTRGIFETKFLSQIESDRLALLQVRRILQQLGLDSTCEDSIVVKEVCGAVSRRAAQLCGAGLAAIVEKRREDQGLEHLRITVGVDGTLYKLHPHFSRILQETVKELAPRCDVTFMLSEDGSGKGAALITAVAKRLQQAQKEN

inhibition, active:
CC1COCC(C)N1C1=C(Cl)C(=O)c2ccccc2C1=O (configuration not stated) 43.5%
O=C(CNC(=O)c1ccc2c(c1)OCCO2)N/N=C/c1ccc(O)cc1O 18.4%
O=[N+]([O-])c1ccc(NN=Cc2ccc(O)cc2O)nc1 50.8%
O=C1C(=O)c2c(C(=O)c3ccccc3)coc2-c2ccccc21 53.2%
Cc1ccc(S(=O)(=O)/N=C2\C=C(Nc3cccc(C(=O)O)c3)C(=O)c3ccccc32)cc1 79.9%
NC1=C(Br)C(=O)c2ncccc2C1=O 50.8%
O=C(O)CSc1cc(NS(=O)(=O)c2cccc([N+](=O)[O-])c2)c2ccccc2c1O 47.9%
O=Cc1[nH]c2ccccc2c1N(C(=O)CCl)c1ccccc1 34%
COC(=O)c1ccccc1NC1=C/C(=N\S(=O)(=O)c2cccs2)c2ccccc2C1=O 62.6%
O=C1C=C(c2c(O)ccc3ccccc23)c2ccccc2C1=O 78.1%
O=C(NC1=CC(=O)c2ccccc2C1=O)c1ccccc1 69.9%
COc1ccc(NC(=O)CSc2ccc(-c3ccco3)nn2)cc1OC 44%
Cc1ccc(S(=O)(=O)Nc2c(O)ccc3ccccc23)cc1 35.5%
CCOC(=O)c1ccc(NC(=O)CSc2n[nH]c(-c3ccncc3)n2)cc1 50.3%
CCc1ccc(S(=O)(=O)/N=C2/C=C(Sc3ncn[nH]3)C(=O)c3ccccc32)cc1 73%
NC1=CC(=O)C(=O)c2ccccc21 48.7%
O=C(O)COc1ccc(/C=N/NC(=O)c2ccc(-c3csc(Nc4ccc(Cl)cc4)n3)cc2)cc1 24.2%
CCc1nc2sc3c(=O)[nH]cnc3c2c2c1CSC(C)(C)C2 30.5%
O=C(O)c1ccc(NC2=C/C(=N/S(=O)(=O)c3ccccc3)c3ccccc3C2=O)cc1 76%
COC(=O)c1cc(C)nc2c1C(=O)C(=O)C=C2N1CCOCC1 65.8%
O=C1C=C(N2CCOCC2)c2ccccc2C1=O 79.4%
O=S(=O)(Nc1ccc(O)c2ccccc12)c1cccs1 30.6%
COCC(=O)OC1CCn2c1nc1c2C(=O)C(C)=C(NC(C)=O)C1=O (configuration not stated) 79.4%
O=C(O)c1cc(N2N=C(C(F)(F)F)/C(=C/C=C/c3ccco3)C2=O)ccc1Cl 57.5%

inhibition, inactive:
CC(=O)N1CCN(C2c3cccc4cccc(c34)C2NS(=O)(=O)c2ccccc2)CC1 (configuration not stated) -45.3%
COc1cc(N=c2ssnc2Cl)c(OC)cc1Cl -58.8% and -56.9%
Cn1c(SSc2ccc(-c3cccnc3)n2C)ccc1-c1cccnc1 -248%
Cc1cc(C2=NNC(=Nc3ccc(S(=O)(=O)N4CCOCC4)cc3)SC2)c(C)n1CC1CCCO1 (configuration not stated) -55.8%
O=C(NC(=S)NNC(=O)c1cnccn1)c1ccc(F)cc1 -36.1%
CC(=NNC(=S)N1CC2CCC(CC2)C1)c1cccc(C)n1 -51.9%
Nn1cnnc1N/N=C/c1cc(Br)cc(Br)c1O -31.9%
CC[n+]1c(/C=C2\Sc3ccccc3N2C)ccc2cccc(C)c21 -37.8%
COC(=O)Cn1c2ccc(F)cc2c2nc(C)sc21 -90.4%
CC(=O)/C(=N\Nc1ccc(Cl)cc1Cl)Sc1cccc2cccnc12 -44.8%
Cc1cc(C)nc(/N=c2/ssnc2Cl)c1 -84.2%
COc1ccccc1NC(=S)NN=C(C)c1ccccn1 -61%
COc1ccc(-c2[nH]c(-c3ccc(SC)cc3)nc2SCC(=O)Nc2nccs2)cc1 -36.1%
